NLRP3 yeast inh: NALP3 inflammasome inhibitors in reconstituted yeast, primary screen, luminescence, uHTS. Yeast reconstituted NLRP3/ASC/caspase-1, beta-gal luminescence, 24 h. inhibition, % at 10 µM. 330,000 tested, 0.39% active;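 active = inhibition of 50% or more; inactive = inhibition below 50%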;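 also: plate controls were induced DMSO wells for no effect and uninduced yeast grown without galactose for full effect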
tim23-1 inh: growth inhibitors of tim23-1 mutant yeast, primary screen, luminescence, uHTS; 330,000 tested, 1.3% active; AID 463212, 2010; S. cerevisiae tim23-1 growth, BacTiter-Glo luminescence, 24 h; inhibition, % at 20 µM;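 active = growth inhibition of the mutant yeast at or above 50%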;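 also: temperature-sensitive mutant grown at 25 °C; plate controls were DMSO-treated mutant yeast for no effect and medium wells lacking yeast for full effect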
TIM10 inh: growth inhibitors of isogenic TIM10 control yeast, primary screen, counter-screen for tim10-1 yeast inhibitor project, luminescence, uHTS; 330,000 tested, 1.4% active; AID 463195, 2010; inhibition, % at 10 µM; S. cerevisiae TIM10 strain growth, BacTiter-Glo luminescence, 24 h;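 active = inhibition of 40% or more at the single tested concentration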;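 also: wild-type TIM10 isogenic control strain grown at permissive 25 °C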
SKKanGAS inh: S. pyogenes SKKanGAS growth inhibitors in kanamycin, primary screen, streptokinase expression inhibitor project, SKKanGAS strain, BacTiter-Glo luminescence. 6 h. inhibition, % at 7.5 µM. AID 1662, 2009. 300,000 tested, 1.3% active;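 active = mean replicate score, as percent of positive control median, at least 50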;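 also: strain carries kanamycin resistance gene driven by streptokinase promoter and grows in 40 µg/ml kanamycin; loss of luminescence reflects streptokinase promoter inhibition or plain growth inhibition; 0% = median of DMSO wells and 100% = positive control at its reference dose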
tim10-1 inh: growth inhibitors of tim10-1 mutant yeast, primary screen, luminescence, uHTS; inhibition, % at 20 µM; 330,000 tested, 2.2% active; AID 463190, 2010; S. cerevisiae tim10-1 ts strain growth, BacTiter-Glo, 24 h;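 active = inhibition of at least 40%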;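 also: mutant grown at 25 °C; 0% = DMSO wells with yeast and 100% = wells holding no yeast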
PfHsp90 set2: growth inhibition of PfHsp90-expressing yeast, primary screen, antimalarial PfHsp90 inhibitor project, S. cerevisiae, BacTiter-Glo luminescence, single point, set 2. BacTiter-Glo ATP, 48 h; yeast lacking PDR1 and PDR3 efflux regulators. inhibition, % at 9.4 µM. 310,000 tested, 0.32% active. AID 504621, 2011;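 active = every replicate shows inhibition above about 80%, whatever the replicate mean, limit read from the data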;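 also: 0% = DMSO neutral controls and 100% = 20 µM radicicol positive controls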
NALP3 yeast conf: NALP3 inhibitors retested in yeast, confirmation, luminescence, single concentration. 1,300 tested, 81% active. inhibition, % at 10 µM. yeast expressing human NALP3. shares compounds with NLRP3 yeast inh; in the data active = inhibition above about 48%
tim10-1 confirm: growth inhibitors of tim10-1 mutant yeast, confirmation, single concentration, luminescence, S. cerevisiae; shares compounds with tim10-1 inh; S. cerevisiae tim10-1 ts strain growth, BacTiter-Glo, 24 h; inhibition, % at 20 µM; 7,400 tested, 56% active; AID 463213, 2010;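 active = inhibition of yeast growth at or above a set limit in either of two repeat tests at 20 µM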;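 also: tim10-1 mutant grown at permissive 25 °C to find synthetic lethal compounds; 0% = DMSO yeast wells and 100% = medium wells without yeast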
tim10 confirm: growth inhibitors of wild-type TIM10 yeast, confirmation, counter-screen for tim10-1 synthetic lethality project, single concentration, luminescence, S. cerevisiae; shares compounds with TIM10 inh; S. cerevisiae tim10 strain growth, BacTiter-Glo luminescence, 24 h; inhibition, % at 10 µM; 4,600 tested, 63% active;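 active = inhibition of yeast growth at or above a set limit in either of two replicates at 10 µM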;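 also: this counterscreen used the strain with wild-type TIM10; 0% = yeast with DMSO and 100% = medium wells lacking yeast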
tim23-1 conf: tim23-1 mutant yeast growth inhibitors, confirmation, luminescence, single concentration. shares compounds with tim23-1 inh. S. cerevisiae tim23-1 growth, BacTiter-Glo luminescence, 24 h. inhibition, % at 20 µM. 4,400 tested, 83% active. AID 463218, 2010;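 active = inhibition above about 39% in either of two replicate wells at 20 µM, limit read from the data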;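 also: temperature-sensitive tim23-1 mutant grown at 25 °C; 0% = DMSO wells with yeast and 100% = medium wells without yeast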
Numbers without * were called inactive; · = no result given. Sampled rows, rich in hits. Any-hit rate of the full collection: about 4.6%.

SMILES | NLRP3 yeast inh | tim23-1 inh | TIM10 inh | SKKanGAS inh | tim10-1 inh | PfHsp90 set2 | tim10-1 confirm | others
COCCNC(=O)c1ccc(N2CC3CC(C2)c2cccc(=O)n2C3)c([N+](=O)[O-])c1 (stereo not drawn) | -11 | 8 | -6 | -2 | 9 | 21 | ·
C[C@]12CC[C@@H](O)CC1=CCC1C2CC[C@]2(C)C(=O)[C@H](F)CC12 (stereo partly drawn) | 50 | 17 | -16 | · | 11 | -7 | ·
CN(C)C1C(=O)C(C(N)=O)=C(O)C2(O)C(=O)C3=C(O)c4c(O)cccc4C(C)(O)C3CC12 (stereo not drawn) | · | · | · | 102* | · | -9 | ·
O=c1c2ccccc2nc(/C=C/c2ccc(O)cc2)n1-c1ccccc1O | -1 | 31 | 4 | 35 | 14 | 7 | ·
CN(C)[C@@H]1C(=O)C(C(N)=O)=C(O)[C@@]2(O)C(=O)C3=C(O)c4c(O)cccc4[C@@](C)(O)C3[C@H](O)C12 (stereo partly drawn) | 9 | -11 | -1 | 106* | 2 | 16 | ·
CC(=O)C1C2c3ccccc3O[C@@]1(C)N=c1s/c(=C/c3ccoc3)c(=O)n12 (stereo partly drawn) | 9 | 15 | 10 | -1 | -28 | 0 | ·
CC[N+](C)(CC)CCCCOc1ccc2c(c1)C(=O)c1cc(OCCCC[N+](C)(CC)CC)ccc1-2 | -9 | -12 | -8 | 8 | 6 | -3 | ·
C[C@]12CCC3C(CC[C@H]4C[C@H](N)CC[C@]34C)C1CC[C@H]2O (stereo partly drawn) | 25 | 21 | 1 | -2 | 22 | 13 | ·
COc1ccc(C[C@H]2NC[C@H](O)[C@H]2OC(C)=O)cc1 | 98* | 36 | 75* | 0 | 73* | 5 | 69* | NALP3 yeast conf=99*;tim10 confirm=81*
O=c1c2ccccc2nc(/C=C/c2ccc(F)cc2)n1-c1ccccn1 | 6 | 12 | 13 | 3 | 7 | · | ·
CN(C)C(=O)Oc1ccc2oc(=O)cc(-c3cc4ccccc4o3)c2c1 | 20 | 29 | 19 | -2 | 40 | -18 | 8
CC(=O)N1CCN(CCN=Cc2c(O)n(-c3ccc(C)cc3)c(=S)[nH]c2=O)CC1 | 42 | -3 | 12 | -4 | 0 | -6 | ·
COc1ccc(NC2=NCCCS2)cc1OC | -16 | 9 | -16 | 0 | 0 | -23 | ·
O=C(O)c1ccccc1-c1ccc(C=C2C(=O)N(c3ccccc3)C(=S)N(c3ccccc3)C2=O)o1 | 14 | 35 | 18 | 1 | 43* | -3 | 39*
Cc1cc(OC(=O)CCNC(=O)OC(C)(C)C)c2c3c(c(=O)oc2c1)CCC3 | -66 | 35 | 18 | 3 | 45* | · | 39*
C=CC[C@@H](CC/C=C/C=C/CC/C=C\[C@@H]1CSC([C@@H]2C[C@@H]2C)=N1)OC | 12 | 42 | 36 | · | 40 | 1 | ·
OC1/C(=C/c2ccccc2C(F)(F)F)N2CCC1CC2 (stereo not drawn) | -10 | 10 | -1 | 4 | -3 | 3 | ·
Cn1c(NN=O)nc2ccccc21 | 24 | 20 | 1 | 56* | 36 | -7 | ·
CCN(CC)CCCOC(=O)C(OC(C)C)(c1ccccc1)c1ccccc1 | 16 | 12 | 8 | 1 | 42* | 23 | 12
Cc1ccc(-c2cc(-c3ccc(C)cc3)[n+](-c3ccccc3)c(-c3ccc(C)cc3)c2)cc1 | 31 | 47 | 15 | 22 | 43* | -10 | 23
CN(C)c1ccc(-[n+]2c(-c3ccccc3)cc(-c3ccccc3)cc2-c2ccccc2)cc1 | 13 | 38 | 34 | -5 | 52* | -35 | 37*
CCC(C)NC(=O)c1c(N)n(CCCOC)c2nc3ccccc3nc12 (stereo not drawn) | 11 | 53* | 25 | 5 | 39 | -7 | · | tim23-1 conf=48*
Cc1cc2oc(=O)cc(-c3cc4ccccc4o3)c2cc1OC(=O)N(C)C | 13 | 24 | -8 | 1 | 29 | -4 | ·
CC(=O)N1Cc2cnnn2-c2ccccc2C1C#N (stereo not drawn) | · | · | · | · | · | -8 | ·
Fc1c(F)c(F)c(N2CCNCC2)c(F)c1F | -9 | 9 | 8 | 12 | 0 | 20 | ·
SMILES | NLRP3 yeast inh | tim23-1 inh | TIM10 inh | SKKanGAS inh | tim10-1 inh | PfHsp90 set2 | tim10-1 confirm | others
C[C@]12CCC3C(CC[C@H]4C[C@H](O)CC[C@]34C)C1CCC2=O (stereo partly drawn) | 53* | 39 | -18 | · | 2 | 5 | · | NALP3 yeast conf=68*
C1CCC2CCCCC2C1 (stereo not drawn) | -1 | -7 | 0 | · | -11 | -12 | ·
Cc1ccc(C(=O)C2(C)N(O)C(C)C(c3cccs3)=[N+]2[O-])cc1 (stereo not drawn) | 13 | -7 | -3 | -8 | 3 | -7 | ·
CN(C)C(=O)Oc1ccc2c(c1)O/C(=C\c1cccc(Cl)c1)C2=O | 14 | 36 | 23 | 6 | 41* | -4 | 32*
CCCCn1c(O)c(C=NC2CC3CCC2(C)C3(C)C)c(=O)[nH]c1=O (stereo not drawn) | 4 | 25 | 38 | 0 | 55* | -13 | 40*
N#CC(C#N)=Cc1ccc(N2CCCC2)cc1 | 42 | 10 | -2 | -1 | 41* | 7 | 17
COc1ccc(OC)c(NC(=O)N2C[C@H]3C[C@@H](C2)c2cccc(=O)n2C3)c1 | -6 | -14 | -12 | 3 | -10 | 2 | ·
CN(C)C1(c2nnnn2CCOC(=O)Nc2ccc(Cl)cc2)CCCCC1 | 0 | 45 | 29 | -1 | 41* | 8 | 37*
O=P(O)(Oc1ccccc1)OC(c1ccccc1)C(F)(F)C(F)(F)F (stereo not drawn) | 6 | -7 | -2 | -3 | -1 | 3 | ·
